High-throughput results (PubChem)
tim10-1 inh – inhibits growth of tim10-1 mutant yeast; 330,000 compounds, 2.2% hits; AID 463190; S. cerevisiae tim10-1 ts strain growth, BacTiter-Glo, 24 h; inhibition, % at 20 µM;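 active = inhibition of at least 40%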;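 also: mutant grown at 25 °C; 0% = DMSO wells with yeast and 100% = wells holding no yeast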
PfHsp90 yeast 2 – inhibits growth of yeast expressing Plasmodium falciparum Hsp90 | S. cerevisiae expressing PfHsp90, BacTiter-Glo ATP, 48 h; yeast lacking PDR1 and PDR3 efflux regulators | inhibition, % at 9.4 µM | 310,000 compounds, 0.32% hits;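 active = every replicate shows inhibition above about 80%, whatever the replicate mean, limit read from the data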;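 also: 0% = DMSO neutral controls and 100% = 20 µM radicicol positive controls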
tim23-1 inh – tim23-1 yeast growth inhibition | S. cerevisiae tim23-1 growth, BacTiter-Glo luminescence, 24 h | inhibition, % at 20 µM | 330,000 compounds, 1.3% hits | AID 463212;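 active = growth inhibition of the mutant yeast at or above 50%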;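 also: temperature-sensitive mutant grown at 25 °C; plate controls were DMSO-treated mutant yeast for no effect and medium wells lacking yeast for full effect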
SKKanGAS inh – inhibitors of SKKanGAS S. pyogenes growth in kanamycin (SK-promoter or general growth effect). BacTiter-Glo, 6 h. inhibition, % at 7.5 µM. 300,000 compounds, 1.3% hits;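 active = mean replicate score, as percent of positive control median, at least 50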;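 also: strain carries kanamycin resistance gene driven by streptokinase promoter and grows in 40 µg/ml kanamycin; loss of luminescence reflects streptokinase promoter inhibition or plain growth inhibition; 0% = median of DMSO wells and 100% = positive control at its reference dose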
NALP1 yeast inh – inhibitors of NALP1 inflammasome in yeast; 280,000 compounds, 0.61% hits; inhibition, % at 10 µM; AID 2071; S. cerevisiae NALP1/ASC/caspase-1 growth, X-gal OD620, 72 h; in the data active = inhibition mostly above about 24%, no sharp cut-off; inactive = mostly below about 32%
TIM10 inh – growth inhibitors of TIM10 yeast strain; S. cerevisiae TIM10 strain growth, BacTiter-Glo luminescence, 24 h; inhibition, % at 10 µM; 330,000 compounds, 1.4% hits;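 active = inhibition of 40% or more at the single tested concentration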;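 also: wild-type TIM10 isogenic control strain grown at permissive 25 °C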
tim10-1 conf – confirmation of tim10-1 mutant yeast growth inhibitors | AID 463213 | shares compounds with tim10-1 inh | inhibition, % at 20 µM | 7,400 compounds, 56% hits | S. cerevisiae tim10-1 ts strain growth, BacTiter-Glo, 24 h;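 active = inhibition of yeast growth at or above a set limit in either of two repeat tests at 20 µM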;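 also: tim10-1 mutant grown at permissive 25 °C to find synthetic lethal compounds; 0% = DMSO yeast wells and 100% = medium wells without yeast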
TIM10 conf – TIM10 yeast growth inhibition, confirmed; shares compounds with TIM10 inh; S. cerevisiae tim10 strain growth, BacTiter-Glo luminescence, 24 h; inhibition, % at 10 µM; 4,600 compounds, 63% hits; AID 463215;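 active = inhibition of yeast growth at or above a set limit in either of two replicates at 10 µM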;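 also: this counterscreen used the strain with wild-type TIM10; 0% = yeast with DMSO and 100% = medium wells lacking yeast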
tim23-1 conf – tim23-1 yeast growth inhibition, confirmed; shares compounds with tim23-1 inh; S. cerevisiae tim23-1 growth, BacTiter-Glo luminescence, 24 h; inhibition, % at 20 µM; 4,400 compounds, 83% hits; AID 463218;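 active = inhibition above about 39% in either of two replicate wells at 20 µM, limit read from the data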;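 also: temperature-sensitive tim23-1 mutant grown at 25 °C; 0% = DMSO wells with yeast and 100% = medium wells without yeast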
An asterisk follows results filed as active. Rows were chosen to be rich in hits. Some 4.8% of all compounds tested hit in one or more screens of this group.

What do the screens show for `NS(=O)(=O)c1ccc(CCNC(=O)c2ccccc2[N+](=O)[O-])cc1`?
tim10-1 inh: 3; PfHsp90 yeast 2: -15; tim23-1 inh: 11; SKKanGAS inh: 0; NALP1 yeast inh: 26; TIM10 inh: -3

Results for Cc1cc(-c2n[nH]c(=S)n2/N=C/C(Cl)=C/c2ccccc2)n[nH]1 ?
tim10-1 inh: 51*; PfHsp90 yeast 2: 6; tim23-1 inh: 54*; SKKanGAS inh: 22; NALP1 yeast inh: 21; TIM10 inh: 54*; tim10-1 conf: 47*; TIM10 conf: -8; tim23-1 conf: 48*

Results for O=C(/C=C/c1cccs1)NC(=S)NNC(=O)c1ccccc1O ?
tim10-1 inh: 44*; PfHsp90 yeast 2: 28; tim23-1 inh: 64*; SKKanGAS inh: 79*; NALP1 yeast inh: -9; TIM10 inh: 42*; tim10-1 conf: 24; TIM10 conf: 42*; tim23-1 conf: 66*

How did CCOc1ccc(C(C)(C)C)cc1S(=O)(=O)N1CC(C)OC(C)C1 (stereo unspecified) do in these assays?
tim10-1 inh: 44*; PfHsp90 yeast 2: -13; tim23-1 inh: 55*; SKKanGAS inh: -4; NALP1 yeast inh: 4; TIM10 inh: 32; tim10-1 conf: 28; tim23-1 conf: 42*

How did COc1ccc(NC(=O)CSc2nnc(Cc3cccn3C)n2-c2ccc(OC)cc2)cc1 do in these assays?
tim10-1 inh: 26; PfHsp90 yeast 2: 6; tim23-1 inh: 20; SKKanGAS inh: -5; NALP1 yeast inh: 7; TIM10 inh: 7

How did Cc1nc(-c2ccc(NC(=O)c3ccco3)cc2)cs1 do in these assays?
tim10-1 inh: 51*; PfHsp90 yeast 2: 51; tim23-1 inh: 68*; SKKanGAS inh: 18; NALP1 yeast inh: 5; TIM10 inh: 43*; tim10-1 conf: 22; TIM10 conf: 50*; tim23-1 conf: 67*

How did COc1cc(C2C(C#N)=C(N)N(N(C)C)C3=C2C(=O)CCC3)cc(OC)c1OC (stereo unspecified) do in these assays?
tim10-1 inh: 19; PfHsp90 yeast 2: -22; tim23-1 inh: 14; SKKanGAS inh: 0; NALP1 yeast inh: 10; TIM10 inh: 7

What do the screens show for `O=C(N/N=C1\SCC(=O)N1CCc1ccccc1)c1cccs1`?
tim10-1 inh: -5; PfHsp90 yeast 2: -3; tim23-1 inh: 7; SKKanGAS inh: -11; NALP1 yeast inh: 1; TIM10 inh: -12

What do the screens show for `CCCC(=O)Nn1cnc2c(c1=O)C1(CCCCC1)Cc1ccccc1-2`?
tim10-1 inh: 41*; PfHsp90 yeast 2: -8; tim23-1 inh: 53*; SKKanGAS inh: 1; NALP1 yeast inh: 13; TIM10 inh: 52*; tim10-1 conf: 44*; TIM10 conf: 40*; tim23-1 conf: 52*

Results for O=C(Nc1cccc(Cl)c1)c1cc(N=Nc2ccc([N+](=O)[O-])cc2Cl)ccc1O ?
tim10-1 inh: 70*; PfHsp90 yeast 2: 41; tim23-1 inh: 71*; SKKanGAS inh: -2; NALP1 yeast inh: -8; TIM10 inh: 40; tim10-1 conf: 60*; tim23-1 conf: 78*

What do the screens show for `CCn1c(=O)c(C(=O)NCCc2ccccc2)c(O)c2ccccc21`?
tim10-1 inh: -7; PfHsp90 yeast 2: 20; tim23-1 inh: -4; SKKanGAS inh: 13; NALP1 yeast inh: -3; TIM10 inh: 11

Results for CCCn1nc([N+](=O)[O-])c(C(C#N)c2nc3ccccc3s2)c(Cl)c1=O (stereo unspecified) ?
tim10-1 inh: 73*; PfHsp90 yeast 2: -15; tim23-1 inh: 72*; SKKanGAS inh: 4; NALP1 yeast inh: -4; TIM10 inh: 68*; tim10-1 conf: 62*; TIM10 conf: 88*; tim23-1 conf: 34
